Source: PubChem
AmpC inh no detg: inhibitors of E. coli AmpC beta-lactamase without detergent. P00811. AmpC nitrocefin hydrolysis, absorbance 480 nm, 0.0001% Triton. Potency, µM (top dose mostly 57.1 µM), without a hit: at the highest dose activity change, negative = inhibition, actives largely listed as inhibitors. hit rate 0.52% among 330,000. AID 485341;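 further: plate controls were no compound for no effect and no enzyme for full effect; nearly all actives have a fitted effect of over 20% in size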
Target sequence (P00811 whole entry, looked up): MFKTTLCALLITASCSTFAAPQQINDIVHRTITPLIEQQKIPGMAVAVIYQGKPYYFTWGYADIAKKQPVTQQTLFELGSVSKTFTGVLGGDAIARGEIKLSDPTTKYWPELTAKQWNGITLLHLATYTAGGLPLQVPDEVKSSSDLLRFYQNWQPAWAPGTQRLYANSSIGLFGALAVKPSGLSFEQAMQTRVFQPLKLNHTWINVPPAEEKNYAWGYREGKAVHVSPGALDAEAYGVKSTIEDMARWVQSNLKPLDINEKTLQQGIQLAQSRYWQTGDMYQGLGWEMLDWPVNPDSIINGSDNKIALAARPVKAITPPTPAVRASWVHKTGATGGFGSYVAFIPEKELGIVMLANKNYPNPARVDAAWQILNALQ
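20 mM phosphate pH 7.0 + 0.01% (detergent screen) or 0.0001% Triton X-100; 5.3 nM AmpC reagent; cpd preinc 15 min RT; nitrocefin (800 uM stock) to start; A480 q20 s × 4 min; Activity was normalised to no-enzyme and no-compound control wells.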
AmpC inh detg: inhibitors of E. coli AmpC beta-lactamase with detergent. Potency, µM (series often up to 114 µM), for the others: at the highest dose activity change, negative = inhibition, most hits filed as inhibitors. P00811. AmpC hydrolysis of nitrocefin, absorbance 480 nm, 0.01% Triton. hit rate 0.041% among 370,000. AID 485294;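 further: 0% = no-compound wells and -100% = no-enzyme wells; nearly all actives have a fitted effect of over 25% in size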
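20 mM phosphate pH 7.0 + 0.01% (detergent screen) or 0.0001% Triton X-100; 5.3 nM AmpC reagent; cpd preinc 15 min RT; nitrocefin (800 uM stock) to start; A480 q20 s × 4 min; Activity was normalised to no-enzyme and no-compound control wells.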
Sm TGR block: S. mansoni TGR enzyme inhibition. Q962Y6. purified TGR, DTNB reduction, TNB absorbance 405 nm. Potency, µM (top dose mostly 114 µM), for inactives: at the top dose activity change, negative = inhibition, hits mostly inhibitors. hit rate 3% among 360,000. AID 485364; further: on the % scale 0 is the no-effect control and ±100 the full control effect; nearly all actives have a fitted effect of over 60% in size
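TGR 20 nM + NADPH 100 uM (dispensed conc.), cpd preinc 15 min RT; start with NADPH (500 uM addition) then DTNB (15 mM addition). Kinetic TNB absorbance, 405 nm filter. Four-parameter Hill fit across titration.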
SARS PLP yeast: SARS-CoV PLP inhibition in yeast; Potency, µM (highest dose often 32.9 µM), inactives show top-dose activity, positive = growth rescue, usual class: activators; hit rate 0.19% among 330,000; S. cerevisiae expressing SARS-CoV PLpro, growth rescue; AID 485353; calls by dose curve; further: 0% is about no effect; nearly all actives have a fitted effect of over 55% in size
Pf growth 48h: P. falciparum growth inhibition at 48 hours (one generation) | P. falciparum luciferase growth in erythrocytes, 48 h | AID 504832 | hit rate 5.9% among 310,000 | Potency, µM (highest dose often 28.7 µM), inactives show at the top dose activity change, negative = inhibition, usual class: inhibitors; further: on the % scale 0 is the no-effect control and ±100 the full control effect
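Luciferase-expressing parasites in RBCs, 2% Hct / 0.1% parasitemia final; RPMI 1640 + 0.5% Albumax; 37 C, 5% CO2, one generation; luminescence read-out, lower signal = inhibition.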
Pf growth 96h: P. falciparum growth inhibition at 96 hours | Potency, µM (doses to about 28.7 µM), inactives show top-dose activity change, negative = inhibition, usual class: inhibitors | AID 504834 | P. falciparum luciferase reporter growth, 96 h | hit rate 6.9% among 320,000; further: on the % scale 0 is the no-effect control and ±100 the full control effect
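P. falciparum expressing integrated firefly luciferase grown in erythrocytes (2% hematocrit, 0.05% parasitemia final) with compounds for 96 hours at 37 C, 5% CO2. Growth inhibition read as loss of luminescence after adding luciferase detection reagent.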
Active calls of the source: *; ? = inconclusive; . = no result given. Hits are enriched below; roughly 12% of the tested compounds scored in any of these assays. Unless noted, the call rests on the fitted dose curve; in most records, active means well fitted curve in the direction sought with a large enough effect; inconclusive means small, poorly fitted or top-dose-only effect, or another doubt; inactive means no such curve, though single readings can be large; an effect the other way counts as inactive or inconclusive. Potency means the concentration at half of the fitted maximal effect.

SMILES	AmpC inh no detg	AmpC inh detg	Sm TGR block	SARS PLP yeast	Pf growth 48h	Pf growth 96h
COc1cnc(-c2ccccn2)nc1N(C)c1ccccc1	0%	3%	3%	-8%	0.93µM*	0.93µM*
COc1ccc(CCNC(=O)c2nonc2N)cc1OC	-16%	-12%	-1%	-5%	-1%	4.1µM*
Cc1nc(SCC(=O)c2ccc(Cl)cc2)c([N+](=O)[O-])[nH]1	-50%	-13%	-3%	0%	21%	8%
O=C(O)C1=C[C@H](c2csc3ccccc23)C[C@H](OCc2ccc(CO)cc2)O1	-36%	3%	-29%	-2%	58%	15%
COc1ccc(OC2C(=O)N(Cc3ccc4c(c3)OCO4)C2c2sccc2C)cc1 (stereo not drawn)	-16%	0%	9%	-5%	?	4.1µM*
CN(C)CC(CCC(CN(C)C)C(O)(c1ccccc1)c1ccccc1)C(O)(c1ccccc1)c1ccccc1 (stereo not drawn)	172%	-5%	-14%	1%	1.9µM*	1.9µM*
Cc1ccc(NCc2ccccc2OCc2ccccc2F)cc1	-21%	-6%	-3%	-18%	.	?
CCn1c(SCc2ccc(C#N)cc2)nnc1-c1ccc(S(=O)(=O)N2CCCCC2)cc1	45%	11%	11%	0%	1.5µM*	-2%
CC1(OC(=O)CCc2ccccc2)C(=O)C=C2C=C(c3ccsc3)OC=C2C1=O (stereo not drawn)	28µM*	-1%	?	1%	36%	43%
CCCN1CCN(C(=O)CN2C(=O)CC(C)(C)S(=O)(=O)c3ccccc32)CC1	-12%	0%	?	9%	-17%	15µM*
COC(=O)c1ccccc1NC(=S)NC(=O)COc1ccccc1	-27%	-3%	22µM*	-6%	17%	?
Cc1ccccc1Nc1nnc(-c2ccc(C)c(S(=O)(=O)NCC3CCCO3)c2)c2ccccc12 (stereo not drawn)	.	1%	1%	.	.	.
CN(CC(=O)Nc1cccc(S(=O)(=O)N2CCCC2)c1)CC(=O)Nc1ccc(Cl)c(C(F)(F)F)c1	40%	-3%	4%	0%	15µM*	?
O=C(NC1CCCC1)C(c1ccc(F)cc1)N(Cc1ccc(F)cc1)C(=O)c1ccn[nH]1 (stereo not drawn)	19%	?	-15%	0%	-5%	92%
N#C/C(=C\c1c[nH]c2ccc(Br)cc12)c1ccccn1	-3%	4%	5%	2%	?	9.3µM*
COc1ccc(C2C(C(=O)Nc3cccc(C)n3)c3ccccc3C(=O)N2C)cc1 (stereo not drawn)	10%	0%	2%	-22%	?	3.7µM*
COC(=O)NCC(c1ccc2c(c1)OCO2)N1CCN(c2ccccc2)CC1 (stereo not drawn)	31%	?	-21%	1%	7%	5%
CC1C(=O)C(C)C(c2ccc(Br)cc2)NC1c1ccc(Br)cc1 (stereo not drawn)	-13%	-6%	-6%	-4%	?	3.7µM*
CCOc1ccc(C(=O)NCC2OCCc3ccccc32)cc1 (stereo not drawn)	-9%	?	4%	-7%	28%	13%
Cc1cc(C)cc(OC(C)C(=O)Nc2c(C(=O)c3ccccc3)oc3ccccc23)c1 (stereo not drawn)	.	1%	-3%	.	.	.
CC(=O)c1c(N2CCN(Cc3ccccc3)CC2)[nH]c(-c2ccccc2)nc1=S	-28%	-8%	-11%	22%	4.7µM*	-101%
C=CCc1cc(Cl)ccc1OCCOCCNC(C)(C)C	55%	-2%	.	-1%	13µM*	3%
CCOC(=O)NCc1ccc2[nH]c(C)cc2c1	-21%	?	?	-7%	7%	37%
CN1C2CCC1CC(NS(=O)(=O)c1ccc(C#N)cc1)C2 (stereo not drawn)	-11%	-7%	-24%	1%	66%	31%
